Myeloid diff MLP = induction of myeloid progenitor differentiation, primary screen, cell-based, flow cytometry, MLPCN library. ER-HoxA9 myeloid progenitors, lysozyme-GFP differentiation. calls only at 10 µM. 1% of 360,000 active;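 active = normalized GFP-positive differentiation at or above the plate's own cutoff, the solvent-only control mean plus 3 SD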;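 also: cells exposed to compound for four days before flow analysis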
FAS TE block = FAS thioesterase domain inhibitors, primary screen, biochemical, fluorescence intensity, uHTS | recombinant FAS-TE, OMFH fluorogenic substrate, fluorescence endpoint | inhibition, % at 15 µM | 0.67% of 360,000 active | AID 602261, 2012;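 active = compounds whose normalised, plate-corrected inhibition of enzyme fluorescence in the single-dose primary screen is 50% or more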
NadD block = inhibitors of S. aureus NadD, primary screen, biochemical, colorimetric, uHTS; AID 602399, 2012; inhibition, % at 20 µM; 0.78% of 360,000 active; Nicotinate-nucleotide adenylyltransferase NadD (Staphylococcus aureus N315); purified NadD enzyme, colorimetric absorbance read-out; in the data active = inhibition above about 26%
CRFR2-BP antag = antagonists of CRF-BP/CRF-R2 complex, primary screen, cell-based, HEK293, calcium dye fluorescence, uHTS; inhibition, % at 11.8 µM; 0.59% of 350,000 active; CRF-induced calcium fluorescence; AID 588475, 2011;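 active = inhibition of the ligand-induced calcium signal above about 50% at the single tested concentration, limit read from the data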
CendR NRP1 mod = modulators of CendR peptide binding to NRP-1, primary screen, biochemical, fluorescence polarization, uHTS; Neuropilin-1 (Homo sapiens), O14786; FAM-RPARPAR peptide binding to NRP-1; inhibition, % at 25 µM; 0.85% of 360,000 active; AID 602438, 2012;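 active = inhibition or corrected inhibition above about 18%, plus a signal ratio from 0.5 to 1.5, limit read from the data, passing the limit was not always enough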
FAS-TE conf = FAS thioesterase domain inhibitors, confirmation, biochemical, fluorescence intensity, single concentration; inhibition, % at 15 µM; AID 624325, 2012; recombinant FAS-TE, OMFH fluorogenic substrate; shares compounds with FAS TE block; 45% of 2,300 active;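 active = compounds inhibiting the enzyme by at least 50% at 15 µM in any one of the replicates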
Each line names hits and unclear results; the compound was inactive in the other large screens (follow-up assays come after a bar, where shown). The list is not random: actives were taken first. Their share in the collection is about 3.6%.

CCCC(=O)N(C1CC(C)C(C#N)(C#N)C1(C#N)C#N)N(C)C (stereo not drawn)	FAS TE block 62 | FAS-TE conf 68
Cc1c(C(=O)NCCSCc2ccccc2Cl)cccc1[N+](=O)[O-]	none
C[C@@]12C(=O)Nc3cc(Cl)ccc3C(=O)N1[C@H]1c3cc(Br)ccc3OC[C@@H]1[C@@H]2c1ccccc1	FAS TE block 80.2 | FAS-TE conf inactive
c1ccc(-c2[nH]ncc2CN2CCN(Cc3ccc4c(c3)OCO4)CC2)cc1	none
COC(=O)c1ccc2cn[nH]c2c1	none
O=C(OCc1csc(Nc2ccccc2)n1)c1ccc(Cl)cc1	FAS TE block 52 | FAS-TE conf inactive
COc1ccc(COC(=O)c2cc([N+](=O)[O-])ccc2N2CCOCC2)cc1F	FAS TE block 54 | FAS-TE conf inactive
COc1ccc2cc(C#N)c(N3CCN(C(=O)c4ccccc4C)CC3)nc2c1	none
COc1ccc(OC)c(CN2C(=O)c3ccccc3C2c2nnnn2-c2ccc3c(c2)OCCO3)c1 (stereo not drawn)	Myeloid diff MLP inconclusive (no result: CRFR2-BP antag)
Cc1ccc([N+](=O)[O-])cc1NC(=O)CN(C(=O)c1ccc(Cl)cc1)C1CCCCC1	FAS TE block 86 | FAS-TE conf 91
COc1ccc(NC(=O)C2(C)CCN2C(=O)c2ccc(C(C)(C)C)cc2)cc1OC (stereo not drawn)	none (no result: CRFR2-BP antag)
COc1ccc(C2CC(c3ccccc3)=NN2C(=O)COC(=O)c2cccc(S(=O)(=O)N3CCOCC3)c2)cc1 (stereo not drawn)	FAS TE block 69.6 | FAS-TE conf inactive
CCOC(=O)C1CCN(c2nc3c(C)cccn3c(=O)c2/C=C(\C#N)S(=O)(=O)c2ccccc2)CC1	FAS TE block 64.8 | FAS-TE conf inactive
COc1ccc(CN(C)C[C@H]2OCCCC[C@@H](C)Oc3ccc(NC(=O)c4ccccc4)cc3C(=O)N([C@H](C)CO)C[C@@H]2C)cc1	none
CCNC(=O)C1(C)CCN(Cc2ccccc2-c2ccccc2)C1 (stereo not drawn)	none (no result: CRFR2-BP antag)
COCc1c(Br)c(C)nc(OCC(=O)N/N=C/c2cc(C)n(-c3ccc([N+](=O)[O-])cc3)c2C)c1C#N	FAS TE block 62 | FAS-TE conf inactive
CN(C)C(=O)c1ccc2c(c1[N+](=O)[O-])C(=O)c1ccccc1C2=O	none (no result: Myeloid diff MLP)
O=C(NCc1ccco1)C12CN(Cc3ccccc3)CC1C(c1ccc([N+](=O)[O-])cc1)=NO2 (stereo not drawn)	none
Cc1ccc(CNC(=O)c2ccc(N3CCC4(CC3)CC(c3ccccc3)=NO4)c(NC(=O)c3c(Cl)cccc3Cl)c2)cc1	FAS TE block 63 | FAS-TE conf inactive
O=C(NCCCc1ccccc1)c1cccc([N+](=O)[O-])c1	FAS TE block 67, CRFR2-BP antag 55 | FAS-TE conf 51
O=C(OCc1cccc(C(F)(F)F)c1)c1cc([N+](=O)[O-])ccc1N1CCOCC1	FAS TE block 58 | FAS-TE conf 46
Cc1ccc(S(=O)(=O)NC(=O)c2cc(C)n(C3CC3)c2C)cc1	none
COc1cc(OC)cc(-c2c(-c3cccs3)c3cc(-c4ccc5c(c4)OCCO5)ccc3n2C)c1	none
C[C@H](CO)N1C[C@H](C)[C@@H](CN(C)Cc2ccccc2)Oc2c(NS(=O)(=O)c3ccc(F)cc3)cccc2C1=O	none
O=c1c(S(=O)(=O)c2ccc(Cl)cc2)cn(Cc2cccc(F)c2)c2ccc(F)cc12	FAS TE block 70 | FAS-TE conf inactive
CS(=O)(=O)c1ncc(Cl)c(C(=O)Nc2ccc3ccccc3c2)n1	FAS TE block 57 | FAS-TE conf inactive
O=C(COC(=O)c1cc([N+](=O)[O-])ccc1N1CCOCC1)NCc1ccccc1	FAS TE block 83 | FAS-TE conf 90
COc1cc2sc(-c3ccc(S(C)(=O)=O)cc3)c(-c3ccc4c(c3)OCO4)c2cc1OC	FAS TE block 80 | FAS-TE conf inactive
CCCCOc1ccc(S(=O)(=O)N2CCCCC2)cc1	none
CC1CCN(C(=O)c2[nH]cnc2C(=O)Nc2ccc(Cl)cc2)CC1	FAS TE block 53.7 | FAS-TE conf inactive
CC(C)c1ccc(CCNC(=O)CSC(=S)N2CCCC2)cc1	none
COC(=O)[C@@]1(Cc2ccc(F)cc2)[C@H]2c3cc(C(=O)N4CCCC4)n(CCc4c[nH]c5ccccc45)c3C[C@H]2CN1C(=O)c1ccccc1	FAS TE block 62 (no result: CRFR2-BP antag) | FAS-TE conf inactive
O=C(Nc1nnc(CCc2ccccc2)s1)c1ccccc1F	none
Cc1cc(C)cc(N(CC(=O)N2CCn3c2nc2ccccc23)S(=O)(=O)c2c(C)noc2C)c1	FAS TE block 65.3 | FAS-TE conf inactive
Cc1cc(/C=N/n2c(COc3ccccc3)nc3ccccc3c2=O)c(O)c([N+](=O)[O-])c1	FAS TE block 60 | FAS-TE conf inactive
Cc1ccc(NC(=O)CCc2nnc3ccc(NCc4ccco4)nn23)nc1	Myeloid diff MLP inconclusive
COc1ccccc1[C@@H]1C(c2cccc(C)c2)=NN(c2ccc(Br)cc2)[C@H]1C(=O)N1CCOC1=O	FAS TE block 62 | FAS-TE conf inactive
Cc1ccc(S(=O)(=O)c2cn(Cc3ccc(F)cc3)c3cc4c(cc3c2=O)OCO4)cc1	FAS TE block 58 | FAS-TE conf inactive
S=C(NCC1CCCO1)N1CCN(Cc2ccccc2)CC1 (stereo not drawn)	none
CC(C)C(=O)Nc1ccc(C(=O)NNC(=S)NC(=O)c2ccco2)cc1	none
Cc1cccc(C(=O)NNC(=O)C2CCCCC2)c1O	none
COC(=O)C1=C(C)N(Cc2ccccc2)C(=NCCc2cccnc2)N[C@H]1c1ccccc1	none

Screens: PubChem, several laboratories
